# Data taken from the supplement of paper PMC8728848.
# About 410 targets per protein were measured; listed, in parts, are those with the strongest signals and a random draw of the rest.
# Tests used:
# Assay in all cases: glycan array binding signal (z-score within array); higher = stronger binding
# Settings in all cases: glycan notation: IUPAC condensed, linker removed
# [1] = target: Fuc(a1-2)[GalNAc(a1-3)]Gal(b1-4)Glc
# How it was run: (§1)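 Glycan array data were curated from 3228 arrays in the Consortium for Functional Glycomics database and kept only where the protein sequence was available. Glycan names were converted to IUPAC-condensed notation, and columns mapping to the same glycan were averaged. The binding signal is a within-array Z-score, averaged across arrays of the same protein sequence at different concentrations or buffers and across linkers. Negative Z-scores can be read as non-binding.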
# [2] = target: Gal(b1-3)GalNAc(b1-4)Gal(b1-4)Glc
# How it was run: as §1
# [3] = target: Gal(b1-4)GlcNAc(b1-3)Gal(b1-4)[Fuc(a1-3)]GlcNAc(b1-3)Gal(b1-4)[Fuc(a1-3)]GlcNAc
# How it was run: as §1
# [4] = target: Gal(b1-4)GlcNAc(b1-3)GalNAc
# How it was run: as §1
# [5] = target: Gal3S6S(b1-4)GlcNAc6S
# How it was run: as §1
# [6] = target: Glc(a1-4)Glc
# How it was run: as §1
# [7] = target: GlcNAc(b1-3)GalNAc
# How it was run: as §1
# [8] = target: GlcNAc(b1-3)[GlcNAc(b1-6)]GalNAc
# How it was run: as §1
# [9] = target: GlcNAc(b1-4)[GlcNAc(b1-6)]GalNAc
# How it was run: as §1
# [10] = target: Neu5Ac(a2-3)Gal(b1-3)[Fuc(a1-4)]GlcNAc
# How it was run: as §1
# [11] = target: Neu5Ac(a2-3)Gal(b1-4)GlcNAc
# How it was run: as §1
# [12] = target: Neu5Ac(a2-3)Gal(b1-4)GlcNAc(b1-3)Gal(b1-4)GlcNAc(b1-3)Gal(b1-4)GlcNAc
# How it was run: as §1
# [13] = target: Neu5Ac(a2-3)Gal(b1-4)[Fuc(a1-3)]GlcNAc6S
# How it was run: as §1
# [14] = target: Neu5Ac9Ac(a2-6)Gal(b1-4)GlcNAc
# How it was run: as §1
# [15] = target: Neu5Gc(a2-6)Gal(b1-4)GlcNAc
# How it was run: as §1
# [16] = target: Fuc(a1-2)[GalNAc(a1-3)]Gal(b1-4)GlcNAc
# How it was run: as §1
# [17] = target: Gal(a1-3)Gal(b1-3)Glc
# How it was run: as §1
# [18] = target: Gal(a1-3)Gal(b1-4)[Fuc(a1-3)]GlcNAc
# How it was run: as §1
# [19] = target: Gal(a1-4)Gal(b1-4)Gal
# How it was run: as §1
# [20] = target: Gal3S(b1-3)GlcNAc
# How it was run: as §1
# [21] = target: Gal6S(b1-4)Glc
# How it was run: as §1
# [22] = target: GlcA(b1-3)Gal
# How it was run: as §1
# [23] = target: GlcA(b1-6)Gal
# How it was run: as §1
# [24] = target: GlcNAc(b1-3)[GlcNAc(b1-6)]GlcNAc
# How it was run: as §1
# [25] = target: GlcNAc(b1-4)GlcNAc(b1-4)GlcNAc(b1-4)GlcNAc(b1-4)GlcNAc
# How it was run: as §1
# [26] = target: Neu5Ac(a2-3)Gal(b1-4)[Fuc(a1-3)]GlcNAc
# How it was run: as §1
# [27] = target: Neu5Ac(a2-3)Gal(b1-4)[Fuc(a1-3)]GlcNAc(b1-3)Gal
# How it was run: as §1
# [28] = target: Neu5Ac(a2-3)GalNAc(b1-4)GlcNAc
# How it was run: as §1
# [29] = target: Neu5Ac(a2-3)[GalNAc(b1-4)]Gal(b1-4)Glc
# How it was run: as §1
# [30] = target: Neu5Ac(a2-3)[Neu5Ac(a2-6)]GalNAc
# How it was run: as §1
# [31] = target: Neu5Ac(a2-6)Gal(b1-4)GlcNAc(b1-3)Gal(b1-4)[Fuc(a1-3)]GlcNAc(b1-3)Gal(b1-4)[Fuc(a1-3)]GlcNAc
# How it was run: as §1
# [32] = target: Neu5Ac(a2-6)GalNAc
# How it was run: as §1
# [33] = target: Gal(a1-3)Gal(b1-4)Glc
# How it was run: as §1
# [34] = target: Gal(b1-3)[Fuc(a1-4)]GlcNAc
# How it was run: as §1
# [35] = target: Gal(b1-4)Glc6S
# How it was run: as §1
# [36] = target: Glc(b1-4)Glc
# How it was run: as §1
# [37] = target: GlcNAc(a1-6)Gal(b1-4)GlcNAc
# How it was run: as §1
# [38] = target: GlcNAc(b1-2)Man(a1-3)[GlcNAc(b1-2)Man(a1-6)]Man(b1-4)GlcNAc(b1-4)GlcNAc
# How it was run: as §1
# [39] = target: GlcNAc(b1-3)Gal(b1-4)Glc
# How it was run: as §1
# [40] = target: GlcNAc(b1-3)Gal(b1-4)GlcNAc
# How it was run: as §1
# [41] = target: Man(a1-2)Man(a1-3)[Man(a1-2)Man(a1-6)]Man(a1-6)[Man(a1-2)Man(a1-2)Man(a1-3)]Man
# How it was run: as §1
# [42] = target: Neu5Ac(a2-3)Gal(b1-3)[Fuc(a1-4)]GlcNAc(b1-3)Gal(b1-4)[Fuc(a1-3)]GlcNAc
# How it was run: as §1
# [43] = target: Neu5Ac(a2-3)Gal(b1-3)[Neu5Ac(a2-6)]GalNAc
# How it was run: as §1
# [44] = target: Neu5Ac(a2-3)Gal(b1-4)GlcNAc(b1-2)Man(a1-3)[Neu5Ac(a2-6)Gal(b1-4)GlcNAc(b1-2)Man(a1-6)]Man(b1-4)GlcNAc(b1-4)GlcNAc
# How it was run: as §1
# [45] = target: Neu5Ac(a2-3)Gal(b1-4)GlcNAc(b1-3)Gal(b1-3)GlcNAc
# How it was run: as §1
# [46] = target: Neu5Ac(a2-6)Gal
# How it was run: as §1
# [47] = target: Neu5Ac(a2-8)Neu5Ac
# How it was run: as §1
# [48] = target: Neu5Ac(a2-8)Neu5Ac(a2-8)Neu5Ac(a2-3)[GalNAc(b1-4)]Gal(b1-4)Glc
# How it was run: as §1
# [49] = target: Neu5Ac(b2-6)Gal(b1-4)GlcNAc
# How it was run: as §1
binder,measurement,setting,value
CLL-1 (Homo sapiens) (protein) MWIDFFTYSSMSEEVTYADLQFQNSSEMEKIPEIGKFGEKAPPAPSHVWRPAALFLTLLCLLLLIGLGVLASMFHVTLKIEMKKMNKLQNISEELQRNISLQLMSNMNISNKIRNLSTTLQTIATKLCRELYSKEQEHKCKPCPRRWIWHKDSCYFLSDDVQTWQESKMACAAQNASLLKINNKNALEFIKSQSRSYDYWLGLSPEEDSTRGMRVDNIINSSAWVIRNAPDLNNMYCGYINRLYVQYYHCTYKKRMICEKMANPVQLGSTYFREA,glycan array binding signal (z-score),[1],-0.065
same,glycan array binding signal (z-score),[2],-0.279
same,glycan array binding signal (z-score),[3],-0.107
same,glycan array binding signal (z-score),[4],-0.238
same,glycan array binding signal (z-score),[5],3.91
same,glycan array binding signal (z-score),[6],1
same,glycan array binding signal (z-score),[7],-0.228
same,glycan array binding signal (z-score),[8],-0.19
same,glycan array binding signal (z-score),[9],-0.247
same,glycan array binding signal (z-score),[10],1.22
same,glycan array binding signal (z-score),[11],-0.14
same,glycan array binding signal (z-score),[12],2.45
same,glycan array binding signal (z-score),[13],-0.15
same,glycan array binding signal (z-score),[14],-0.216
same,glycan array binding signal (z-score),[15],-0.231
"TIM-1 (Mus musculus), AAL35774 (protein) MNQIQVFISGLILLLPGAVDSYVEVKGVVGHPVTLPCTYSTYRGITTTCWGRGQCPSSACQNTLIWTNGHRVTYQKSSRYNLKGHISEGDVSLTIENSVESDSGLYCCRVEIPGWFNDQKVTFSLQVKPEIPTRPPTRPTTTRPTATGRPTTISTRSTHVPTSIRVSTSTPPTSTHTWTHKPEPTTFCPHETTAEVTGIPSHTPTDWNGTVTSSGDTWSNHTEAIPPGKPQKNPTKGFYVGICIAALLLLLLVSTVAITRYILMKRKSASLSVVAFRVSKIEALQNAAVVHSRAEDNIYIVEDRP",glycan array binding signal (z-score),[16],-0.268
same,glycan array binding signal (z-score),[17],-0.335
same,glycan array binding signal (z-score),[18],2.6
same,glycan array binding signal (z-score),[19],1.46
same,glycan array binding signal (z-score),[20],-0.247
same,glycan array binding signal (z-score),[21],-0.128
same,glycan array binding signal (z-score),[22],2.46
same,glycan array binding signal (z-score),[23],2.12
same,glycan array binding signal (z-score),[24],-0.61
same,glycan array binding signal (z-score),[25],1.29
same,glycan array binding signal (z-score),[26],-0.451
same,glycan array binding signal (z-score),[27],-0.414
same,glycan array binding signal (z-score),[28],-0.411
same,glycan array binding signal (z-score),[29],-0.433
same,glycan array binding signal (z-score),[30],0.386
same,glycan array binding signal (z-score),[31],-0.125
same,glycan array binding signal (z-score),[32],-0.529
"Ficolin A (Rattus norvegicus), Q9WTS8 (protein) MWWPMLWAFPVLLCLCSSQALGQESGACPDVKIVGLGAQDKVAVIQSCPSFPGPPGPKGEPGSPAGRGERGLQGSPGKMGPPGSKGEPGTMGPPGVKGEKGERGTASPLGQKELGDALCRRGPRSCKDLLTRGIFLTGWYTIYLPDCRPLTVLCDMDVDGGGWTVFQRRVDGSINFYRDWDSYKRGFGNLGTEFWLGNDYLHLLTANGNQELRVDLREFQGQTSFAKYSSFQVSGEQEKYKLTLGQFLEGTAGDSLTKHNNMAFSTHDQDNDTNGGKNCAALFHGAWWYHDCHQSNLNGRYLPGSHESYADGINWLSGRGHRYSYKVAEMKIRAS",glycan array binding signal (z-score),[16],-0.02
same,glycan array binding signal (z-score),[33],-0.071
same,glycan array binding signal (z-score),[18],-0.105
same,glycan array binding signal (z-score),[34],-0.069
same,glycan array binding signal (z-score),[35],-0.092
same,glycan array binding signal (z-score),[36],-0.11
same,glycan array binding signal (z-score),[37],17.3
same,glycan array binding signal (z-score),[38],-0.048
same,glycan array binding signal (z-score),[39],-0.056
same,glycan array binding signal (z-score),[40],-0.094
same,glycan array binding signal (z-score),[41],-0.092
same,glycan array binding signal (z-score),[42],-0.064
same,glycan array binding signal (z-score),[43],0.325
same,glycan array binding signal (z-score),[44],-0.027
same,glycan array binding signal (z-score),[45],-0.098
same,glycan array binding signal (z-score),[29],0.265
same,glycan array binding signal (z-score),[46],-0.042
same,glycan array binding signal (z-score),[47],0.58
same,glycan array binding signal (z-score),[48],-0.047
same,glycan array binding signal (z-score),[49],1.16
